# An excerpt weighted towards active compounds, which were near 2.4% of everything screened.
# D2 PAM-1 – positively modulates the human D2 dopamine receptor allosterically. potentiation, % at 10 µM. HEK293 T-REx D2, calcium flux, EC20 dopamine potentiation. hit rate 0.34% among 340,000. P14416. AID 485347;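 active means potentiation over 3 SD above the plate norm, cut at about 30% in these data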; further: 0% is about no effect
#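 Calcium flux readout, no-wash dye, 1 read/s. Inducible HEK293 Trex D2 line, overnight 30 C. Compound alone 180 s (agonist flags), then EC20 dopamine, another 180 s to score potentiation.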
# D2 ag-1 – agonists of human D2 dopamine receptor; activation, % at 2 µM; AID 485358; hit rate 0.53% among 340,000; HEK293 T-REx D2 cells, calcium flux agonist mode; P14416;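 active means activation over 3 SD above normal in the single-dose calcium agonist read, cut at about 30% in these data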; further: 0% is about no effect
#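 Calcium-flux readout, 1 cycle/sec over 180 s following compound pin transfer, in inducible HEK293 Trex D2 cells (force-coupled); dopamine controls included. Positive calcium responses during this window marked compounds as potential agonists.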
# D2 ag-2 – activates the human D2 dopamine receptor | P14416 | activation, % (no concentration beside the values) | hit rate 0.084% among 360,000 | DiscoveRx PathHunter D2 beta-arrestin, luminescence, 90 min; 100% = 57 uM dopamine signal | AID 624465; in the data active means activation above about 40%; inconclusive means between about 15% and that limit
#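 Agonist mode: compounds alone added to overnight-plated D2 PathHunter cells for 90 min at 37 C, with 57 uM final dopamine (EC100) defining full response. Beta-arrestin recruitment detected by chemiluminescent reagent, read after 1 h at ambient temperature.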
# D2 PAM-2 – positive allosteric modulators of human D2 dopamine receptor; P14416; DiscoveRx D2 beta-arrestin cells, luminescence, 90 min; 100% = 57 uM dopamine signal; potentiation, % (concentration not given with the values); hit rate 0.23% among 360,000; in the data active means potentiation above about 50%; inconclusive means mostly about 30% to 49%
#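 PathHunter beta-arrestin assay in DiscoveRx D2 cells. Compounds were added with an EC20 of dopamine (50 nM final) for 90 min at 37 deg C. Luminescence was read 1 h after detection reagent, with 57 uM dopamine as the EC100 control.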
# D2 antag – antagonizes the human D2 dopamine receptor; inhibition, % at 10 µM; P14416; hit rate 2% among 340,000; HEK293 TREx D2 cells, calcium flux, dopamine EC80; in the data active means inhibition above about 30%; inactive means below that, where a call was filed; further: 0% is about no effect
#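 Calcium mobilization kinetics were recorded at 1 s intervals in tetracycline-induced HEK293 T-REx D2 cells, first for 180 s after compound addition and then 180 s after EC80 dopamine.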
# D3 arrestin ag – activates human D3 dopamine receptor beta-arrestin recruitment; shares compounds with D2 ag-1; DiscoveRx D3 beta-arrestin cells, luminescence, 90 min; Potency, µM (series often up to 76.9 µM), inactives show at the top dose activation, usual class: activators; hit rate 4% among 2,300; AID 720506;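 further: potency means the concentration at half of the fitted maximal effect; 100% = dopamine control response; nearly all actives have a fitted effect of over 70% in size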
# Target sequence (P35462 whole entry, looked up): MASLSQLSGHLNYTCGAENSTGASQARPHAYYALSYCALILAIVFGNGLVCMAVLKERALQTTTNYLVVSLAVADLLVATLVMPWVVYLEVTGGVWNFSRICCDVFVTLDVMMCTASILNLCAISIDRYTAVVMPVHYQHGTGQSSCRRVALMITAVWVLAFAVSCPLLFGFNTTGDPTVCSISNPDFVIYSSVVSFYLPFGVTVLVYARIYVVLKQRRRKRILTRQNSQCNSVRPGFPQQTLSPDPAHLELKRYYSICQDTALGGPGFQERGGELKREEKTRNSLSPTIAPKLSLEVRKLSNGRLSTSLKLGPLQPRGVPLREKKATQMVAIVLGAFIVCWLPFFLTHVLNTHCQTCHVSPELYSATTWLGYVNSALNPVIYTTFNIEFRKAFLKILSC
# D2 ag-3 – activates human D2 dopamine receptor in D3 counterscreen | shares compounds with D2 ag-1 | DiscoveRx PathHunter D2 beta-arrestin, luminescence, 90 min; response scale: percent relative to full dopamine signal | hit rate 5.9% among 2,300 | Potency, µM (top dose mostly 76.9 µM), for the others: at the highest dose activation, actives largely listed as activators; further: potency means the concentration at half of the fitted maximal effect; % of control where 0% means no effect; nearly all actives have a fitted effect of over 70% in size
# Starred values were filed as active, the others as inactive; ? = inconclusive; / = no result given. Unless noted, the call rests on the fitted dose curve; in most records, active means well fitted activation curve with a large enough effect; inconclusive means small, poorly fitted or top-dose-only effect; inactive means flat fitted curve, though single readings scatter.
SMILES,D2 PAM-1,D2 ag-1,D2 ag-2,D2 PAM-2,D2 antag,D3 arrestin ag,D2 ag-3
CCc1ccccc1NC(=O)c1ccc2c(c1)N(Cc1cc(C)ccc1C)C(=O)c1ccccc1S2(=O)=O,1,1,/,/,/,/,/
CC(=O)c1ccc(OC(=O)C2CSC3(C)CCC(=O)N23)cc1 (stereo not drawn),/,/,0,11,/,-4%,-2%
CCn1c2ccc(C)cc2c2n[nH]c(=S)nc21,4,-2,-6,-26,-5,7%,-8%
CCOc1ccc(NC(=O)CN(C)C(=O)CC2CCCCC2)cc1OCC,-11,0,3,-1,3,/,/
Cc1ccc(CC(=O)NC2CCN(Cc3ccccc3)CC2)cc1,-14,0,-2,-12,-3,/,/
CN1CCc2c(sc(NC(=O)Cc3ccccc3)c2C#N)C1,-23,78*,5,14,70*,13%,?
Cc1ccc(C(=O)CN2CCN(c3ccccn3)CC2)c(C)c1,/,/,?,4,/,?,?
O=C(c1ccco1)N1CCN(C/C=C/c2ccccc2)CC1,-28,89*,41*,?,1,?,?
COc1ccccc1CNC(=O)c1ccc(N2CCCC2)c(NC(=O)NCc2ccccc2)c1,-6,0,/,/,/,/,/
CCN(C(=O)CSc1nc2ccc([N+](=O)[O-])cc2s1)c1c(N)n(Cc2ccccc2)c(=O)[nH]c1=O,/,/,12,-9,/,/,/
CCOC(=O)N1CCC(NC(=O)C(Cc2ccccc2)NC(=O)c2ccco2)CC1 (stereo not drawn),/,1,-1,-20,-6,/,/
CN1CCN(Cc2nc(N)nc(Nc3ccc4c(c3)OCCO4)n2)CC1,11,1,0,-9,-32,/,/
Brc1ccc(CN2CCN(c3ccccn3)CC2)s1,-12,70*,70*,?,69*,?,3.5µM*
O=C(NCCc1ccc(Cl)cc1)C1COc2ccccc2C1 (stereo not drawn),-7,0,/,/,/,/,/
CCSc1nnc(NC(=O)c2c(C)noc2C)s1,5,0,-4,-13,-7,/,/
c1ccc(N2CCN(C3CCSC3)CC2)cc1 (stereo not drawn),-35,41*,4,-18,18,-9%,10%
O=C(NCC(c1ccco1)S(=O)(=O)c1cccs1)c1c(F)cccc1F (stereo not drawn),-3,/,/,/,/,/,/
COc1cccc(CC(=O)OCC(=O)N(C)CC(=O)Nc2ccccc2Cl)c1,-4,0,-5,-11,6,-9%,0%
Cc1cccc(/C=N/NC(=O)NC2CCCCC2)c1,-10,3,-6,-7,26,-3%,-3%
c1ccc(CCNCC2COc3ccccc3O2)cc1 (stereo not drawn),-22,32*,4,-13,24,2%,3%
O=C(Cn1ncc2c(Cl)cccc21)NCc1cccc(Cl)c1,4,-1,/,/,/,/,/
CC(NC(=O)C(=O)N1CCOCC1)C(c1cccs1)N1CCN(c2ccccc2)CC1 (stereo not drawn),-15,44*,0,-7,-5,-1%,6%
Cc1cc2nc(-c3cccc(NC(=O)CSc4ccc(Cl)cc4)c3)oc2cc1C,11,0,/,/,/,/,/
COc1ccc(-c2nc3ccccc3o2)cc1NC(=O)c1ccc(-c2cccc(Cl)c2C)o1,-1,0,/,/,/,/,/
CN(C)S(=O)(=O)c1ccc2c(c1)nc(CCC(=O)NCC(=O)Nc1ccc(F)c(F)c1F)n2C,/,/,0,-13,/,/,/
Cc1csc(NC(=O)c2cnc3ccccc3n2)n1,19,25,-2,-2,-17,-16%,1%
